# A selection: hits, their analogues and other compounds. The true share with any hit is near 1.3%.
# TRPV1 agonist: activates the human vanilloid receptor TRPV1; TRPV1-expressing cells, Fluo-8 calcium influx, agonist mode; 320,000 compounds, 0.19% hits; activation, % at 8.33 µM; in the data active = activation above about 80%; inconclusive = between about 30% and that limit
# Target sequence (Q8NER1 whole entry, looked up): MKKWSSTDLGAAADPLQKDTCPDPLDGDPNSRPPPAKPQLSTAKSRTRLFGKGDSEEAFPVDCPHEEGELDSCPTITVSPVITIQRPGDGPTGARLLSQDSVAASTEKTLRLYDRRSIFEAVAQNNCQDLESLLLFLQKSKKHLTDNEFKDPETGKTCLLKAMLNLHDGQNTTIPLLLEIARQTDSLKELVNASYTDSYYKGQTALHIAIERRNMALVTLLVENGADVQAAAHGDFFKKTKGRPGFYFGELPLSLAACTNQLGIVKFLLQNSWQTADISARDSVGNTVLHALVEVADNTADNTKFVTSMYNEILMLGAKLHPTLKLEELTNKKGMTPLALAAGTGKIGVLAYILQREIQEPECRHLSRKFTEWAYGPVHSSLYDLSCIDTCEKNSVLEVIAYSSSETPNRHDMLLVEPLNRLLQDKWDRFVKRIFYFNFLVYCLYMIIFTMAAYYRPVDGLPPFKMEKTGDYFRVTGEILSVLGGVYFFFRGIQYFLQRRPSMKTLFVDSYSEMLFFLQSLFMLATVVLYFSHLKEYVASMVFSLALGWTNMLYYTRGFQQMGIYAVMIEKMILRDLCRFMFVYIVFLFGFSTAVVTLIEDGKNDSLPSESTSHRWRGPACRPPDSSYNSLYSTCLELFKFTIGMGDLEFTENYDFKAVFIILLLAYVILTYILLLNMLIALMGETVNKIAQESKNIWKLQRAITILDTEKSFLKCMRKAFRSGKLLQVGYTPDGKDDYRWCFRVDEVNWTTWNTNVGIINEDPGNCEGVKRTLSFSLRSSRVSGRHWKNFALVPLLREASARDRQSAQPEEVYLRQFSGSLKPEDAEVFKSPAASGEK
#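 Cells expressing TRPV1 were dye-loaded with Fluo-8 and read kinetically: 10 s baseline, 3 min after compound (agonist portion), then 2 min after EC20 capsaicin (allosteric enhancer portion). Calcium-bound dye fluorescence at 480/520 nm.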
# TRPV1 potentiator: human TRPV1 potentiation; Q8NER1; TRPV1-expressing cells, Fluo-8 calcium influx, capsaicin EC20 potentiation; 320,000 compounds, 0.02% hits; potentiation, % at 8.33 µM; in the data active = potentiation above about 80%; inconclusive = between about 30% and that limit
#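 Fluo-8 calcium influx in TRPV1-expressing cells, kinetic read (ex 480/em 520 nm). Compound added and read 3 min for agonist activity, followed by capsaicin at EC20 final and 2 min further read for enhancement.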
# TRPML1 blocker: inhibitors of human TRPML1 channel. 390,000 compounds, 0.02% hits. activity change, negative = inhibition, % (no concentration beside the values). TRPML1-inducible cells, Ca2+ dye fluorescence, FDSS; stronger effect = lower value; inhibition of EC80 agonist-evoked calcium signal; in the data active = activity change below about -50%; inconclusive = between about -30% and that limit;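 note: stimulus is agonist 54-4 at its EC80 concentration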
#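 Tet-induced TRPML1-DL cells loaded with Ca8 no-wash calcium dye were read kinetically on FDSS. Compound addition was followed by EC80 agonist 54-4 (4 uM final); inhibition was read over 110 s.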
# KCNH2 3.1 inh: KCNH2 3.1 (human) potassium channel inhibition. U2OS KCNH2 3.1, thallium flux FluxOr; stronger effect = lower value. activity change, % (tested at about 1.8 µM). 340,000 compounds, 0.95% hits;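 active = maximum activity change below -70%; inconclusive = maximum activity change from -70% to -50%; inactive = maximum activity change above -50%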;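 note: thallium influx rate constant from kinetic fluorescence after stimulation buffer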
#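 Thallium flux read-out: FluxOr dye with Red40 quencher in HBSS/HEPES, 45 min at RT. Rate constants from kinetic reads were normalized to positive and negative DMSO controls. Cells: U2OS virally expressing the 3.1 isoform.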
# hERG WT inh: inhibitors of human wildtype KCNH2 potassium channel; Q12809; U2OS, BacMam KCNH2, thallium flux FluxOr; stronger effect = lower value; activity change, % at 1.84 µM; 340,000 compounds, 0.37% hits; AID 720551;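 active = maximum activity change below -70%; inconclusive = maximum activity change between -70% and -50%; inactive = maximum activity change above -50%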
#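 U2OS cells were transduced with wild-type KCNH2 virus (2.03 x 10^8 / mL) for 4 h at room temperature, then cultured overnight at 37 C. Thallium flux was read with FluxOr dye. Rate constants were normalized to DMSO controls.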
# TRPML1 ag: activates the human TRPML1 channel; Q9GZU1; activation, % (concentration not given with the values); TRPML1-expressing cells, Ca2+ dye fluorescence, FDSS; 410,000 compounds, 0.12% hits; AID 624414; in the data active = activation above about 50%; inconclusive = mostly about 30% to 49%
#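 Agonist activity was taken from a 110 s kinetic Ca2+ dye read on the FDSS after pinning compounds onto TRPML1-DL cells. The cells were seeded at 1,500/well with Tet inducer, incubated about 16 h, then dye-loaded at room temperature.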
# A number is an active result; . = inactive; ? = inconclusive; / = no result given.
SMILES,TRPV1 agonist,TRPV1 potentiator,TRPML1 blocker,KCNH2 3.1 inh,hERG WT inh,TRPML1 ag
COc1ccc(NC(=O)c2cc(S(=O)(=O)N3CCCC(C)C3)cn2C)c(OC)c1 (configuration not stated),/,/,.,/,/,.
N=c1c(C(=O)NCc2ccco2)cc2c(=O)n3ccccc3nc2n1Cc1ccccc1,?,.,.,.,.,.
CC1CC(C)CN(S(=O)(=O)c2ccc(C(C)(C)C)cc2)C1 (configuration not stated),.,.,.,.,.,56.1
Cc1ccc(C2C=C(c3ccc(Cl)cc3)Nc3nc(NC(=O)c4ccco4)nn32)cc1 (configuration not stated),/,/,.,/,/,.
COc1ccc(-c2csc3nc(C)nc(N4CCN(C(C)=O)CC4)c23)cc1OC,.,.,.,.,.,.
CCOC(=O)c1ccc(NC(=O)N2CCN(Cc3cccc(F)c3)CC2)cc1,81.5,.,.,.,.,.
Cc1cc(Cl)ccc1NC(=O)CN1C(=O)COc2ccc(S(=O)(=O)Nc3ccccc3)cc21,/,/,.,/,/,.
Cc1ccc(S(=O)(=O)NCC(=O)OC2CCOC2=O)cc1 (configuration not stated),.,.,.,-95,-126,.
Cc1ccc(NC(=O)CN2C(=O)CSc3ccc(S(=O)(=O)N(C)C)cc32)cc1C,/,/,.,/,/,.
Cc1nnc(N2CCCC(C(=O)NCc3ccc(OC(C)C)cc3)C2)c2nn(-c3ccccc3)c(C)c12 (configuration not stated),?,.,.,-81.6,.,.
CCCCNc1c(-c2ccc(SC(C)CC)c(OC)c2)nc2ccc(Cl)cn12 (configuration not stated),/,/,.,.,-238,.
CC(=O)c1cccc(NC(=O)c2nc3ccccc3n(C)c2=O)c1,/,/,.,/,/,.
CCCOC(=O)C1=C(C)CS[C@@H]2[C@H](NC(=O)COc3ccccc3)C(=O)N12,/,/,/,/,/,.
CC(=O)Oc1ccccc1C1C[C@]2(C)CC(=O)NC2N1C(C)=O (some centres not stated),.,.,.,-107,.,.
CCN(CC)c1ccc(NC(=O)C2CCCN(S(=O)(=O)c3ccc4c(c3)oc(=O)n4C)C2)c(C)c1 (configuration not stated),/,/,.,/,/,.
c1cncc(CNC2CCCc3ccccc32)c1 (configuration not stated),.,.,.,-99.1,.,.
CCN(c1ccc(C)cc1C)S(=O)(=O)c1nnc(NC(=O)c2ccccc2OC)s1,/,/,.,/,/,.
O=[N+]([O-])c1ccc(NCCNCCOc2nonc2-c2ccccc2)c([N+](=O)[O-])c1,.,.,.,-93.2,.,.
COc1ccc(/C=C/CN2CCC(n3nccc3NC(=O)C3CC3)CC2)cc1,.,.,.,.,.,.
Cc1ccc(/C=C2/SC(=S)N(CCCC(=O)Nc3cc([N+](=O)[O-])ccc3O)C2=O)cc1,.,.,.,-83.3,.,.
Nc1cccc(N2C(=O)c3cccc4c(N)ccc(c34)C2=O)c1,.,.,.,.,.,55
O=c1cc2c(nn1Cc1ccc(Cl)cc1)-c1ccccc1CC2,?,.,.,-94.6,.,.
O=C(c1cc(-c2cccc(Cl)c2)on1)N1CCCC1,.,.,.,-130.9,.,.
CCN1CCN(C(=O)Nc2cccc(C(F)(F)F)c2)CC1,.,.,.,-79.3,.,.
Cc1cccc(C(=O)NCCNC(=O)c2cccc(C)c2)c1,.,.,.,/,-264,.
SMILES,TRPV1 agonist,TRPV1 potentiator,TRPML1 blocker,KCNH2 3.1 inh,hERG WT inh,TRPML1 ag
CCn1c(C)nnc1SCC(=O)Nc1ccc2c(c1)OCCO2,.,.,.,.,.,.
COc1ccc(CNC(=O)C2(CC3CC(c4ccccc4)=NO3)CCN(C(=O)OC(C)(C)C)CC2)cc1 (configuration not stated),/,/,.,.,.,.
Cc1ccc(C)c(N2CCN(S(=O)(=O)c3c(C(=O)N4CCC(C)CC4)c(C)n(C)c3C)CC2)c1,/,/,.,/,/,54.9
COc1ccc(C(=O)NC2CC2)cc1OC1CCN(C(C)CSC)CC1 (configuration not stated),.,.,.,-74,.,.
O=C(Cc1ccc(OCCCc2ccccc2)cc1)NO,/,/,/,/,/,.
CCOc1ccccc1C(=O)Nc1c(C(=O)Nc2ccc(F)cc2)oc2ccccc12,/,/,.,/,/,.
Nc1nonc1-c1nc2ccccc2n1Cc1c(Cl)cccc1Cl,/,/,.,/,/,.
CCn1ncc(C(=O)Nc2ccccc2C)c1C,.,.,.,-95,.,.
CN1C2CCC1CC(N(CCc1ccccc1)C(=O)c1ccc(Cl)cc1)C2 (configuration not stated),.,.,.,?,.,.
COc1cccc(NC(=O)CN2CCN(CC(=O)Nc3ccc(F)cc3)CC2)c1,.,.,.,-84.5,.,.
COc1ccc(C(=O)NC2CC2)cc1OC1CCN(Cc2ccc(Cl)cc2)CC1,.,.,.,/,-128,.
CCOc1ccc(CNC(=O)C2CCN(S(=O)(=O)c3cn(C)cn3)CC2)cc1,/,/,.,/,/,.
COc1ccccc1C(=O)Nc1nnc(-c2ccc(F)cc2)s1,.,.,.,.,.,.
COC(=O)CSc1nc(N2CCOCC2)c2c(c1C#N)CCCC2,.,.,.,.,.,.
Oc1ccc(N=Nc2ccc3c(c2)OCCO3)c2cccnc12,.,.,.,.,.,.
COc1ccc(NC(=O)c2sc3cc(C(F)(F)F)cnc3c2-c2cccs2)cc1,.,.,.,-92,.,.
O=C(COc1ccccc1C(=O)Nc1ccccc1)NCCCCc1ccccc1,/,/,/,/,/,.
CSc1cccc(NC(=S)N(Cc2ccc(C)cc2)Cc2cccnc2)c1,.,.,.,-88.8,.,.
O=C(N=C1SC2CS(=O)(=O)CC2N1c1ccc(Br)cc1F)C1CC1 (configuration not stated),.,.,.,.,-156.3,.
O=C(Nc1ccc(N=Nc2ccccc2)cc1)c1ccc(Cl)cc1Cl,.,.,.,.,.,.
CC1N(C(=O)N(C)C)CCN1S(=O)(=O)c1ccccc1 (configuration not stated),.,.,.,.,.,.
CCOc1ccc(-n2c(=S)sc3c(=O)n(-c4ccccc4)c(SCC(=O)O)nc32)cc1,.,.,?,.,.,.
Cc1cc(-c2ccccc2)nc2c(Br)c(C(=O)O)nn12,/,/,.,-82,.,.
COc1cccc(NC(=O)c2cc3c(=O)n4ccccc4nc3n(CC(C)C)c2=N)c1,.,.,.,-93.3,-73.8,.
Cc1ccc(/C=C/c2onc(C)c2S(=O)(=O)N2CCC(C(=O)N3CC(C)Oc4ccccc43)CC2)cc1 (configuration not stated),/,/,.,/,/,.
CCOc1cccc(CN2CCCC(C(=O)c3cc(Cl)ccc3OC)C2)c1O (configuration not stated),?,.,.,-115,-105,.
CN(C)c1ccc(/C=C/c2ccnc3ccccc23)cc1Br,/,/,/,/,/,.
